EP2 mod: EP2 receptor modulators, cAMP readout, primary screen, cell-based, HTRF cAMP, PGE2 stimulation; EP2-expressing cells, cAMP HTRF FRET, PGE2 co-stimulation; induction, % at 25 µM; 260,000 compounds, 0.83% hits; AID 940, 2007;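 active means compounds whose cAMP rise, as percent of the full-agonist control response, exceeds 60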;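 further: rat C6 glioma line stably carrying human EP2 under a CMV promoter; the protocol text gives 20 µM as final concentration; 100% = response of wells given 1 µM PGE2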
NCF1 inh: p47phox/p22phox peptide binding inhibitors, primary screen, biochemical, uHTS, NADPH oxidase regulatory subunit; fluorescence polarization, 2 h; inhibition, % at 24.7 µM; 220,000 compounds, 0.53% hits;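 active means inhibition above about 30%, limit read from the data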;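 further: 0% = p47phox with labelled peptide and 100% = labelled peptide alone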
HSV replic up: enhancers of HSV replication in host cells, fold increase, host cell viability; maximum fold increase; 220,000 compounds, 0.005% hits; AID 1956, 2009; HSV replication augmentation in cells; in the data active means maximum fold increase above about 1.5; tested in PC3 cells
Wee1 stabilizer: Wee1 degradation inhibitors, primary screen, cell-based, HeLa, Wee1K328M-luciferase, luminescence; Wee1-like protein kinase (Homo sapiens), P30291; 220,000 compounds, 1.2% hits; HeLa Luc-Wee1K328M stability; 100% = proteasome inhibitor MG132 effect; reporter increase, % at 5 µM;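 active means activation above the mean of all tested compounds plus 3 SD, set per screening run, cut at about 8.8% in these data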;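 further: cells exposed to compound for 20 h before luminescence read; 0% = DMSO alone and 100% = MG132 at 30 µM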
Furin inhibitor: human furin inhibitors, primary screen, biochemical, fluorescence intensity. purified furin, fluorogenic substrate cleavage. inhibition, % at 20 µM or 30 µM. 220,000 compounds, 0.061% hits. AID 463115, 2010; in the data active means inhibition above about 25%
Target sequence (P09958 108-714 limits assumed): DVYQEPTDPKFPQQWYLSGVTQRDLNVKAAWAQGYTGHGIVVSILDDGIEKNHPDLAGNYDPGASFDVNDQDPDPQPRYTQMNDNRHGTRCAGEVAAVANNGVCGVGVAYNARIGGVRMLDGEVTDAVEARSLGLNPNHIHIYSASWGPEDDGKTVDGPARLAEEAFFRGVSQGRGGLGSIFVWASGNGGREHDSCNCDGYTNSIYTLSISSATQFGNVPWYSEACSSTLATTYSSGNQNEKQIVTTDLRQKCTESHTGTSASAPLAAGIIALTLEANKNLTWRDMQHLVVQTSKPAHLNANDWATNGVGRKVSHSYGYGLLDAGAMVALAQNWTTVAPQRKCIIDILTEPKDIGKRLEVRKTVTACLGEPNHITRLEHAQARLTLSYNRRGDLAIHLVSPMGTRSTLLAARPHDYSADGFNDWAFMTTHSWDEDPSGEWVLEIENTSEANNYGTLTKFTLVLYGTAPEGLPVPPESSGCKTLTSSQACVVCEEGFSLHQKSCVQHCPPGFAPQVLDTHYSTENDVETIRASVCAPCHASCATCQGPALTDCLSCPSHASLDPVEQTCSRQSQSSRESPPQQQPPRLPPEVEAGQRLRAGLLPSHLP
PGE2 EP2 inh: human EP2 receptor antagonists, primary screen, TR-FRET cAMP, C6 glioma cells; Prostaglandin E2 receptor EP2 subtype (Homo sapiens), P43116; C6 glioma cells expressing human EP2; cells stimulated with saturating PGE2; inhibition, % at 25 µM; 260,000 compounds, 0.52% hits; AID 1422, 2008;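 active means percent inhibition above 40 after rounding to a whole number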;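 further: rat C6 glioma host cells with rolipram phosphodiesterase inhibitor present; the protocol text gives 20 µM as final concentration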
The depositor's hits bear a star; i = inactive; . = no result shown. Shown are actives, neighbours in structure and some others; about 2.8% of the full set was active somewhere.

SMILES | EP2 mod | NCF1 inh | HSV replic up | Wee1 stabilizer | Furin inhibitor | PGE2 EP2 inh
CCC(C)N1C(=O)/C(=C\c2cc3c4c(c2)CCCN4CCC3)C(=O)NC1=S (stereo not drawn) | -37 | 63* | i | 0 | -21 | 12
C[C@]12CCC3C(CC[C@H]4C[C@@H](O)CC[C@]34C)C1CCC2=O (stereo partly drawn) | -37 | . | . | . | . | 42*
COc1ccc2c(c[n+](C)c3c4cc5c(cc4ccc23)OCO5)c1OC | -26 | . | . | . | . | 118*
O=[N+]([O-])N1COC(CN2CCOCC2)C1 (stereo not drawn) | 1 | . | . | . | . | 2
C[C@@H]1CC[C@@]2(OC1)OC1C(O)C3C4CC[C@H]5C[C@H](O[C@@H]6O[C@H](CO)[C@H](O[C@@H]7O[C@H](CO)[C@@H](O)[C@H](O[C@@H]8OC[C@@H](O)[C@H](O)[C@H]8O)[C@H]7O[C@@H]7O[C@H](CO)[C@H](O)[C@H](O[C@@H]8O[C@H](CO)[C@@H](O)[C@H](O)[C@H]8O)[C@H]7O)[C@H](O)[C@H]6O)[C@H](O)C[C@]5(C)C4CC[C@]3(C)C1[C@@H]2C (stereo partly drawn) | -38 | . | . | . | . | 116*
COc1cc2c(cc1/C=C/[N+](=O)[O-])OCO2 | -122 | -18 | . | 11* | -2 | 103*
O=C1NC2(CCNCC2)Oc2ccccc21 | -21 | . | . | . | . | 7
O=C1NC(=O)N(c2ccc3c(c2)OCO3)C(=O)/C1=C/c1cccs1 | -84 | -8 | . | -4 | -35 | 92*
COc1ccc(CC2(CCc3ccncc3)C(=O)NC(=O)NC2=O)cc1 | -3 | 11 | i | 1 | -21 | 8
CN1C(=O)/C(=C\c2ccc(N3CCCCCC3)cc2)C(=O)NC1=S | -19 | 14 | i | 0 | -15 | -1
O=C1NC(=O)C(=Cc2ccc3c(c2)OCO3)C(=O)N1 | 11 | -13 | i | 9.1* | -20 | 3
C=CCc1cc(CN2C3CCC2CC(O)(c2nccn2C)C3)cc(OC)c1OCC (stereo not drawn) | -18 | . | . | . | . | 2
CC1(C)CC(=N[N-]C(N)=[SH+])CC(C)(C)N1.CC1(C)CC(=N[N-]C(N)=[SH+])CC(C)(C)N1.[Ni] | -6 | . | . | . | . | 51*
Nc1ccc(S(=O)(=O)N2CCCCC2c2cccnc2)cc1 (stereo not drawn) | 15 | -13 | i | -4 | -9 | 9
O=C(O)c1cccc([As]=[As]c2cccc(C(=O)O)c2)c1 (stereo not drawn) | 27 | . | . | . | . | 42*
CC[C@H]1C(=O)OC[C@@H]1Cc1cncn1C | 13 | . | . | . | . | 6
CC(C)CCn1c(=O)c(C(=O)NCc2ccco2)c(O)c2ccccc21 | 21 | -5 | i | -5 | -9 | 3
Cc1cccc(C2=NCC(=O)Nc3sc(C)cc32)c1 | -7 | . | . | . | . | 16
CN(C)c1ccc(/C=C2\C(=O)NC(=O)N(Cc3ccc(F)cc3)C2=O)cc1 | -25 | 97* | i | 2 | -16 | 10
Cc1ccc(N)c(C(=O)c2ccc(Br)cc2)c1 | 49 | -6 | i | 9.9* | -27 | 7
CCCC(=O)OCC[N+](C)(C)C | 36 | -7 | i | 9.4* | 12 | 15
Nc1ccc([As](=O)(O)O)cc1 | 33 | -5 | i | 1 | -11 | 16
CC(C)(CN1CCCCC1)CN1C2CCC1CC(O)(c1ccccc1F)C2 (stereo not drawn) | -31 | . | . | . | . | 1
O=C(O)C(Oc1nc(=S)[nH]c(=S)[nH]1)(c1ccc(Cl)cc1)c1ccc(Cl)cc1 | 9 | . | . | . | . | 50*
COC(=O)c1cn(Cc2ccccc2F)c2ccccc12 | 39 | . | . | . | . | 10
SMILES | EP2 mod | NCF1 inh | HSV replic up | Wee1 stabilizer | Furin inhibitor | PGE2 EP2 inh
Nc1c(C(=O)Nc2ccc([As](=O)(O)O)cc2)cnc2nnnn12 | 29 | . | . | . | . | 52*
CC1(C)N=C(N)N=C(N)N1c1cccc(C(=O)Nc2ccc(S(=O)(=O)F)cc2)c1 | 12 | . | . | . | . | 52*
COc1ccccc1CNC(=O)CN1C2CCC1CC(O)(c1ccccn1)C2 (stereo not drawn) | -16 | . | . | . | . | .
N#Cc1ccccc1Cn1cc(C(=O)c2cccs2)c2ccccc21 | 29 | 1 | i | 2 | -14 | 15
CCC(C)N1C(=O)/C(=C\c2ccc(N3CCCCCC3)cc2)C(=O)NC1=S (stereo not drawn) | 3 | 56* | i | 1 | 1 | 6
C[C@]12CC[C@@H](O)CC1CC[C@@H]1[C@@H]2CC[C@]2(C)C(=O)CC[C@@H]12 (stereo partly drawn) | 19 | . | . | . | . | 18
O=C(Cn1cc(/C=C2\C(=O)NC(=S)N(c3ccccc3)C2=O)c2ccccc21)NCc1ccco1 | -80 | . | . | . | . | 9
COc1nc(NCc2ccco2)nc(N2CC3CC(C2)c2cccc(=O)n2C3)n1 (stereo not drawn) | -45 | . | . | . | . | 10
COc1cccc2c1C(=O)c1c(O)c3c(c(O)c1C2=O)C[C@](O)(/C(C)=N/O)C[C@@H]3O[C@@H]1C[C@H](N)[C@@H](O)[C@H](C)O1 | 8 | . | . | . | . | 46*
O=C1NC(=O)N(Cc2ccc(F)cc2)C(=O)/C1=C/c1cccs1 | -65 | -7 | i | 3 | -16 | 93*
O=C(CN1C2CCC1CC(O)(c1ccccn1)C2)NCC1CCCO1 (stereo not drawn) | -16 | . | . | . | . | 1
C=C1[C@@H](C)[C@H]2[C@H](Cc3ccccc3)NC(=O)[C@]23OC(=O)/C=C/[C@H](O)CCC[C@@H](C)C/C=C/[C@H]3[C@@H]1O | -15 | 31* | i | -1 | . | 23
O=C1NC(=O)N(c2ccc3c(c2)OCO3)C(=O)/C1=C/c1ccsc1 | -34 | -3 | i | 0 | -18 | 4
CSc1ccc2c(c1)c(CCN)c(C)n2Cc1ccccc1Cl | -3 | . | . | . | . | 104*
CCCCN1CCC(O)(c2ccccc2)C(C(=O)c2ccccc2)C1 (stereo not drawn) | 39 | -8 | i | -2 | 34* | 14
CC(C)n1cc(C(=O)NC2(c3ccc(F)cc3)CCCC2)cn1 | -20 | . | . | . | . | .
Cc1ccccc1N1C(=O)NC(=O)/C(=C\c2cnn(-c3ccccc3)c2)C1=O | -57 | 2 | i | 0 | 0 | 51*
CCCCc1nc2ccccc2c(=O)n1-c1ccccc1[N+](=O)[O-] | 37 | 0 | i | -1 | -22 | 8
CCC(C)N1C(=O)/C(=C\c2cnc(N(C)C)nc2)C(=O)NC1=S (stereo not drawn) | -1 | -6 | i | 5 | -16 | 11
O=S(=O)(c1ccccc1)N1CCCCC1c1cccnc1 (stereo not drawn) | -2 | 43* | i | 5 | -6 | 7
C[C@]12CC[C@H](O[C@@H]3O[C@H](CO)[C@@H](O)[C@H](O)[C@H]3O)C[C@@H]1CC[C@@H]1[C@@H]2CC[C@]2(C)[C@@H](C3=CCOC3=O)CC[C@@]12O | -2 | . | . | . | . | 53*
CC1(C)[C@@H]2CC[C@@]1(C)CN(CCC[N+](C)(C)C)C2 | 14 | . | . | . | . | 41*

Compound activity: PubChem, several laboratories
